Values joined by “and” are separate entries in the source; they are usually repeats but may differ in a detail not shown here. Equal entries are not always repeated. A structure can be active in one record and inactive in another. Active and inactive are the calls of the source. Rule for the calls: active = hit-call score of the fitted dose curve at least 0.9, where 1 is the maximum; inactive = score below 0.9.
Experiments:
[1] = read-out: Decorin, DCN (gene 1634); assay: BSK_MyoF_Decorin: BioMAP Diversity Plus: MyoF Assay for Decorin Biomarker Activity (AID 2284265); conditions: primary human lung fibroblasts
Summary of the method: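 Compound is added to lung fibroblast cultures; cells incubate 24 h; decorin is then measured by ELISA; the response is analysed upward against DMSO controls.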

[2] = BSK_MyoF_SRB: Viability Assessment in the BioMAP Diversity Plus: MyoF Assay (AID 2284267); conditions: primary human lung fibroblasts;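 note: total protein by SRB absorbance in parallel cultures as cytotoxicity measure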
Summary of the method: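 Read-out is SRB absorbance at 560 nm, reflecting total protein in parallel lung fibroblast cultures harvested 24 h after compound addition. Cells were TCA-fixed (10%) and stained with 0.1% SRB; activity is referenced to DMSO.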

[3] = read-out: Matrix Metallopeptidase 1 (MMP1), MMP1 (gene 4312); assay: BSK_MyoF_MMP1: BioMAP Diversity Plus: MyoF Assay for Matrix Metallopeptidase 1 (MMP1) Biomarker Activity (AID 2284268); conditions: primary human lung fibroblasts
Summary of the method: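 Lung fibroblast cultures were dosed with test chemicals and, after 24 h, MMP1 levels were measured by ELISA; responses were referenced to DMSO and analysed for increases.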

[4] = read-out: TIMP metallopeptidase inhibitor 1 (TIMP1), TIMP1 (gene 7076); assay: BSK_MyoF_TIMP1: BioMAP Diversity Plus: MyoF Assay for TIMP metallopeptidase inhibitor 1 (TIMP1) Biomarker Activity (AID 2284269); conditions: primary human lung fibroblasts
Summary of the method: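 Fibroblasts from human lung are dosed with chemical, cultured 24 h, and assayed for TIMP-1 by ELISA. Increases over the DMSO baseline are scored, with SRB total-protein staining run in parallel for cytotoxicity.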

[5] = read-out: Eotaxin 3, CCL26 (gene 10344); assay: BSK_BF4T_Eotaxin3: BioMAP Diversity Plus: BF4T Assay for Eotaxin 3 Biomarker Activity (AID 2284258); conditions: primary human bronchial epithelial cells with fibroblasts
Summary of the method: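 Co-culture of human bronchial epithelial cells and dermal fibroblasts, exposed to chemicals for 24 h versus DMSO. Eotaxin-3 quantified by ELISA; cytotoxicity checked in parallel cultures by sulforhodamine B total-protein staining.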

[6] = read-out: Monocyte Chemoattractant Protein-1 (MCP1), CCL2 (gene 6347); assay: BSK_BF4T_MCP1: BioMAP Diversity Plus: BF4T Assay for Monocyte Chemoattractant Protein-1 (MCP1) Biomarker Activity (AID 2284259); conditions: primary human bronchial epithelial cells with fibroblasts
Summary of the method: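 Co-culture of bronchial epithelial cells and dermal fibroblasts dosed with chemical; MCP-1 measured by ELISA 24 h later. Activity fitted in positive direction versus DMSO; cytotoxicity checked by SRB staining in parallel cultures.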

[7] = read-out: Intercellular Adhesion Molecule 1 (ICAM1), ICAM1 (gene 3383); assay: BSK_BF4T_ICAM1: BioMAP Diversity Plus: BF4T Assay for Intercellular Adhesion Molecule 1 (ICAM1) Biomarker Activity (AID 2284260); conditions: primary human bronchial epithelial cells with fibroblasts
Summary of the method: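 Co-culture of human bronchial epithelial cells and dermal fibroblasts exposed 24 h to chemical; cell-surface ICAM-1 quantified by ELISA. Parallel SRB total-protein staining assessed cytotoxicity; activity fitted relative to DMSO.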

[8] = read-out: CD90, THY1 (gene 7070); assay: BSK_BF4T_CD90: BioMAP Diversity Plus: BF4T Assay for CD90 Biomarker Activity (AID 2284262); conditions: primary human bronchial epithelial cells with fibroblasts
Summary of the method: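 Co-culture of human bronchial epithelial cells and dermal fibroblasts, 24 h compound exposure. Cell-surface CD90 measured by ELISA relative to DMSO; parallel SRB total-protein staining for cytotoxicity.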

[9] = read-out: Interleukin-8 (IL8), CXCL8 (gene 3576); assay: BSK_BF4T_IL8: BioMAP Diversity Plus: BF4T Assay for Interleukin-8 (IL8) Biomarker Activity (AID 2284263); conditions: primary human bronchial epithelial cells with fibroblasts
Summary of the method: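 Human bronchial epithelial cells with dermal fibroblasts co-culture; IL-8 measured by ELISA 24 hours after dosing, fitted vs DMSO. Cytotoxicity tracked in parallel cultures by SRB total-protein staining.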

[10] = read-out: Interleukin-1 alpha (IL1a), IL1A (gene 3552); assay: BSK_BF4T_IL1a: BioMAP Diversity Plus: BF4T Assay for Interleukin-1 alpha (IL1a) Biomarker Activity (AID 2284264); conditions: primary human bronchial epithelial cells with fibroblasts
Summary of the method: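 Human bronchial epithelial cells co-cultured with dermal fibroblasts, dosed and read at 24 h. Secreted/surface IL-1α quantified by ELISA; gain-of-signal fitted relative to DMSO baseline. Parallel SRB total-protein staining tracked cytotoxicity.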

[11] = read-out: KRT18 (gene 3875); assay: BSK_BF4T_Keratin818: BioMAP Diversity Plus: BF4T Assay for Keratin 818 Biomarker Activity (AID 2284266); conditions: primary human bronchial epithelial cells with fibroblasts
Summary of the method: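 Co-culture of human bronchial epithelial cells and dermal fibroblasts, chemical exposure 24 h. Keratin 8/18 measured by ELISA; positive-direction fit vs DMSO. SRB total protein run in parallel cultures for cytotoxicity.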

[12] = read-out: Matrix Metallopeptidase 1 (MMP1), MMP1 (gene 4312); assay: BSK_BF4T_MMP1: BioMAP Diversity Plus: BF4T Assay for Matrix Metallopeptidase 1 (MMP1) Biomarker Activity (AID 2284270); conditions: primary human bronchial epithelial cells with fibroblasts
Summary of the method: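 Co-culture of human bronchial epithelial cells and dermal fibroblasts; MMP-1 levels measured by ELISA 24 hours after chemical dosing, relative to DMSO. Cytotoxicity checked in parallel cultures by SRB total-protein staining.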

[13] = read-out: Matrix Metallopeptidase 3 (MMP3), MMP3 (gene 4314); assay: BSK_BF4T_MMP3: BioMAP Diversity Plus: BF4T Assay for Matrix Metallopeptidase 3 (MMP3) Biomarker Activity (AID 2284271); conditions: primary human bronchial epithelial cells with fibroblasts
Summary of the method: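 Co-culture of human bronchial epithelial cells and dermal fibroblasts dosed 24 h; MMP-3 measured by ELISA, positive-direction fit versus DMSO. Cytotoxicity tracked by SRB total-protein staining (560 nm) in parallel cultures.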

[14] = read-out: Tissue plasminogen activator (tPA), PLAT (gene 5327); assay: BSK_BF4T_tPA: BioMAP Diversity Plus: BF4T Assay for Tissue plasminogen activator (tPA) Biomarker Activity (AID 2284272); conditions: primary human bronchial epithelial cells with fibroblasts
Summary of the method: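 tPA level quantified by ELISA at 24 h post-treatment in bronchial epithelial/dermal fibroblast co-cultures, gain of signal scored against DMSO baseline. Parallel cultures stained with 0.1% SRB (560 nm) to flag overt cytotoxicity.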

[15] = read-out: Plasminogen Activator Inhibitor-1 (PAI1), SERPINE1 (gene 5054); assay: BSK_BF4T_PAI1: BioMAP Diversity Plus: BF4T Assay for Plasminogen Activator Inhibitor-1 (PAI1) Biomarker Activity (AID 2284273); conditions: primary human bronchial epithelial cells with fibroblasts
Summary of the method: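 Co-culture of human bronchial epithelial cells and dermal fibroblasts exposed to compound for 24 h. PAI-1 measured by ELISA; activity fitted in positive direction versus DMSO. Parallel SRB staining assessed overt cytotoxicity.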

[16] = BSK_BF4T_SRB: Viability Assessment in the BioMAP Diversity Plus: BF4T Assay (AID 2284274); conditions: primary human bronchial epithelial cells with fibroblasts
Summary of the method: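 Co-culture of human bronchial epithelial cells and dermal fibroblasts (BioMAP BF4T) exposed 24 h. Total protein by sulforhodamine B staining (0.1% SRB after 10% TCA fixation, 560 nm) in parallel cultures; fitted vs DMSO.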

[17] = read-out: urokinase Plasminogen Activator (uPA), PLAU (gene 5328); assay: BSK_BF4T_uPA: BioMAP Diversity Plus: BF4T Assay for urokinase Plasminogen Activator (uPA) Biomarker Activity (AID 2284275); conditions: primary human bronchial epithelial cells with fibroblasts
Summary of the method: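 Co-culture of human bronchial epithelial cells and dermal fibroblasts; uPA quantified by ELISA 24 hours after dosing, fitted relative to DMSO. Parallel SRB total-protein staining assessed overt cytotoxicity.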

[18] = read-out: Matrix Metallopeptidase 9 (MMP9), MMP9 (gene 4318); assay: BSK_BF4T_MMP9: BioMAP Diversity Plus: BF4T Assay for Matrix Metallopeptidase 9 (MMP9) Biomarker Activity (AID 2284276); conditions: primary human bronchial epithelial cells with fibroblasts
Summary of the method: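 Co-culture of human bronchial epithelial cells and dermal fibroblasts dosed for 24 h; MMP-9 quantified by ELISA and fitted upward versus DMSO. Cytotoxicity monitored in parallel cultures by SRB total-protein staining at the biomarker time point.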

[19] = read-out: Interleukin-8 (IL8), CXCL8 (gene 3576); assay: BSK_IMphg_IL8: BioMAP Diversity Plus: IMphg Assay for Interleukin-8 (IL8) Biomarker Activity (AID 2284277); conditions: primary human endothelial cells with macrophages
Summary of the method: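 Co-culture of human venular endothelial cells and macrophages exposed to chemicals for 24 h; IL-8 quantified by ELISA and compared against the DMSO baseline, with SRB total-protein staining in parallel cultures for cytotoxicity.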

[20] = read-out: Intercellular Adhesion Molecule 1 (ICAM1), ICAM1 (gene 3383); assay: BSK_BE3C_ICAM1: BioMAP Diversity Plus: BE3C Assay for Intercellular Adhesion Molecule 1 (ICAM1) Biomarker Activity (AID 2284278); conditions: primary human bronchial epithelial cells
Summary of the method: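 Human primary bronchial epithelial cultures; compound added; 24 h incubation; cell-surface ICAM-1 measured by ELISA; signal increase fitted relative to DMSO negative control.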

Measured: AC50

ClC1=C(Cl)[C@]2(Cl)[C@H]3[C@H]([C@H]4C=C[C@H]3C4)[C@@]1(Cl)C2(Cl)Cl
inactive: [1] | [2] | [4]
active: [3] 20 µM

CCNc1nc(NC(C)(C)C)nc(SC)n1
active: [3] 31.5 µM
inactive: [1] | [2] | [4]

O=[N+]([O-])c1ccc2c3c(cccc13)CC2
active: [3] 20 µM
inactive: [1] | [2] | [4]

COP(=S)(OC)Oc1c(Cl)cc(C)cc1Cl
inactive: [1] | [2] | [3] | [4]

CCOP(=S)(OCC)SCCS(=O)(=O)CC
inactive: [1] | [2] | [3] | [4]

O=C(O)C(F)(F)C(F)(F)C(F)(F)C(F)(F)C(F)(F)C(F)(F)C(F)(F)C(F)(F)C(F)(F)C(F)(F)F
active: [5] 3.14 µM and 3.33 µM | [6] 5.55 µM and 5.18 µM | [7] 5.15 µM and 4.51 µM | [8] 4.83 µM | [9] 5.82 µM and 5.74 µM | [10] 5.56 µM and 6.17 µM | [1] 5.02 µM and 5.16 µM | [11] 5.05 µM and 5.17 µM | [2] 5.01 µM and 5.05 µM | [4] 4.33 µM and 5.2 µM | [12] 5.11 µM and 5.66 µM | [13] 5.26 µM and 3.33 µM | [14] 4.42 µM and 5.58 µM | [15] 5.2 µM and 6.13 µM | [16] 5.49 µM and 5.63 µM | [17] 6.49 µM and 6.17 µM | [18] 4.36 µM and 5.37 µM | [20] 5.73 µM and 6.33 µM
inactive: [8] | [3] | [19]

C(=NC1CCCCC1)=NC1CCCCC1
active: [2] 7.2 µM | [3] 4.75 µM | [4] 6.97 µM
inactive: [1]

CCOC(=O)/C=C(C)/C=C/C[C@@H](C)CCCC(C)C
active: [1] 20 µM | [2] 30.1 µM | [3] 20 µM | [4] 29.8 µM

CC1(C)Cc2cccc(O)c2O1
inactive: [1] | [2] | [3] | [4]

NC(=S)Nc1ccccc1
inactive: [1] | [2] | [3] | [4]

CCSC(C)CC1CC(=O)C(C(CC)=NOC/C=C/Cl)=C(O)C1 (centres undefined)
inactive: [1] | [2] | [3] | [4]

COC(=O)Cc1ccccc1
inactive: [20]

CCCCCCCCC(=O)NCc1ccc(O)c(OC)c1
inactive: [1] | [2] | [3] | [4]

OCc1ccco1
inactive: [1] | [2] | [3] | [4]

Nc1ncc([N+](=O)[O-])s1
inactive: [1] | [2] | [3] | [4]

CC(=O)OC(c1ccccc1)C(Cl)(Cl)Cl (centres undefined)
inactive: [20]

COC[C@H](C)N(C(=O)CCl)c1c(C)csc1C
inactive: [1] | [2] | [3] | [4]

COP(=S)(OC)Oc1cc(Cl)c(Cl)cc1Cl
active: [3] 20 µM
inactive: [1] | [2] | [4]

O=S(=O)(c1ccc(Cl)cc1)c1ccc(Cl)cc1
inactive: [1] | [2] | [3] | [4]

COP(=S)(OC)Oc1ccc(S(=O)(=O)N(C)C)cc1
inactive: [1] | [2] | [3] | [4]

ClC(Cl)=C(Cl)C(Cl)=C(Cl)Cl
inactive: [1] | [2] | [3] | [4]

CCCCC(CC)CO[N+](=O)[O-] (centres undefined)
inactive: [1] | [2] | [4]
active: [3] 31.6 µM

Reference: PubChem BioAssay (EPA / NIEHS)
